The list is not random: actives were taken first. Their share in the collection is about 17%.
HT1080-NT tox – kills 2HG-producing HT-1080-NT fibrosarcoma cells. HT-1080-NT fibrosarcoma viability, CellTiter-Glo ATP luminescence, 48 h. Potency, µM (doses to about 46.1 µM), without a hit: at the top dose activity, negative = less viability, most hits filed as cytotoxic. 360,000 tested, 1.6% active;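 also: NT is the 2HG producing partner of a matched IDH1 knockdown line; 0% = DMSO-treated cells and -100% = media-only wells without cells; nearly all actives have a fitted effect of over 55% in size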
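Fibrosarcoma NT cells, 750 per well in 5% FBS RPMI, were exposed to compound for 48 hours. Viability: CellTiter-Glo luminescence.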
DT40 TDP1 no CPT – qHTS for Inhibitors of human tyrosyl-DNA phosphodiesterase 1 (TDP1): qHTS in cells in absence of CPT; DT40 Tdp1-/- hTDP1 cells, no CPT, ATP luminescence, 48 h; Potency, µM (titrated, usually from 46.2 µM), for inactives: at the top dose activity change, negative = growth inhibition, actives largely listed as inhibitors; 420,000 tested, 15% active; AID 686978, 2013; also: % is scaled to controls: 0 for no effect and ±100 for the full control effect; nearly all actives have a fitted effect of over 55% in size
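No-CPT arm: Tdp1-/-;hTDP1 DT40 cells (400/well) plus compounds, incubated ≥48 hr at 37 °C. Readout CellTiter-Glo luminescence.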
HT1080 IDH1KD tx – kills HT-1080 cells with IDH1 knockdown | HT-1080 IDH1 knockdown viability, ATP luminescence, 48 h | Potency, µM (doses to about 46.1 µM), for the others: at the top dose activity, negative = toxicity, usual class: cytotoxic | 360,000 tested, 2% active | AID 686971;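 also: 0% = DMSO wells and -100% = cell-free medium wells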
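HT-1080-IDH1KD cells (IDH1 knocked down), 750/well in RPMI with 5% FBS, treated with compound 48 h at 37 degrees C. Viability by CellTiter-Glo luminescence, normalised to DMSO and no-cell wells; concentration-response curves classed.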
TGFb inhibitor – inhibitors of TGF-b signaling; HepG2 CAGA-GFP TGF-b/SMAD3 reporter, GFP fluorescence, 18 h; TGF-beta stimulated, 500 pg/mL final; 410,000 tested, 1.2% active; Potency, µM (highest dose often 46.1 µM), for inactives: top-dose activity, negative = inhibition, actives largely listed as inhibitors; also: % is scaled to controls: 0 for no effect and ±100 for the full control effect; nearly all actives have a fitted effect of over 65% in size
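Read-out: total well GFP (ex488/em500-530) summed from mean per-cell fluorescence. Cells: HEPG2 CAGA-GFP, 1% FBS DMEM, 18 h at 37 degrees C with 500 pg/mL final TGF-beta. Unstimulated wells served as the full-inhibition control; stimulated DMSO wells = 0%.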
TDP1 cell CPT – growth inhibition of DT40 Tdp1-/-;hTDP1 cells with camptothecin (screen for TDP1 inhibitors); 420,000 tested, 12% active; Potency, µM (series often up to 46.2 µM), inactives show at the highest dose activity change, negative = growth inhibition, hits mostly inhibitors; chicken DT40 Tdp1-/-;hTDP1 cells + 20 nM CPT, ATP luminescence, 48 h; also: % is scaled to controls: 0 for no effect and ±100 for the full control effect; nearly all actives have a fitted effect of over 55% in size
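Cell growth measured by CellTiter-Glo luminescence after a minimum 48 h, 37 C compound exposure with 20 nM CPT in Tdp1-knockout DT40 cells stably expressing hTDP1, seeded 400/well; qHTS titration format.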
HepG2 tox – HepG2 cytotoxicity, counter-screen for TGF-b inhibitors; HepG2 CAGA-GFP viability, ATP luminescence, 18 h; Potency, µM (series often up to 46.1 µM), for the others: at the top dose activity change, negative = cytotoxicity, hits mostly cytotoxic; 410,000 tested, 0.76% active; AID 588856
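HepG2 CAGA-GFP cells (1000/well, DMEM with 1% FBS) received compound, then TGF-beta at 500 pg/mL final, and were incubated 18 hours at 37 degrees C. Viability was read by CellTiter-Glo luminescence. Media-only wells were set as complete cell-killing and DMSO as no toxicity.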
The depositor's hits bear a star; ? = inconclusive; nt = no result shown. Calls follow the shape of the dose curve; as a rule, active = well fitted curve in the direction sought with a large enough effect; inconclusive = small, poorly fitted or top-dose-only effect, or another doubt; inactive = no such curve, though single readings can be large; an effect the other way counts as inactive or inconclusive. Potency is read from the fitted curve at half-maximal effect.

SMILES | HT1080-NT tox | DT40 TDP1 no CPT | HT1080 IDH1KD tx | TGFb inhibitor | TDP1 cell CPT | HepG2 tox
COCCNC(=O)C1(C)CCCN(Cc2ccc(Oc3ccccc3)cc2)C1 (configuration not stated) | 2% | 21µM* | -18% | -25% | ? | -20%
N#CC1=C(S)N(c2ccccc2)C(c2cccs2)NC1=O (configuration not stated) | -4% | ? | ? | ? | ? | -11%
Cc1ccc(N2C(S)=C(C#N)C(=O)NC2c2cccs2)cc1 (configuration not stated) | -8% | 13µM* | -6% | ? | 15µM* | -22%
CC(=O)N1CCc2c(sc3nc(SCC(C)C)n(-c4ccc(C)c(Cl)c4)c(=O)c23)C1 | nt | ? | nt | ? | 23µM* | 11µM*
CCCCOc1ccc(C(=O)N/N=C/c2ccc(OCCN3CCCCC3)c(OC)c2)cc1 | -25% | ? | -25% | 29% | 21µM* | -36%
CCc1cccc(C)c1NC(=O)c1cc(S(=O)(=O)N2CCN(c3ccccc3)CC2)ccc1F | nt | 9.2µM* | nt | -5% | 16µM* | 3%
CCn1cc(CNC(=O)c2cc(-c3ccc(C)c(C)c3)nc3ccccc23)c(C)n1 | nt | 16µM* | nt | -17% | 15µM* | -24%
Cc1cc(N/N=C/c2ccc(F)cc2)nc(-n2nc(C)cc2C)n1 | ? | 3.7µM* | 1.8µM* | ? | 2.9µM* | -5%
CCOC(=O)c1c(NC(=O)c2ccc(S(=O)(=O)N(CC(C)C)CC(C)C)cc2)sc2c1CCN(C(=O)OCC)C2 | nt | 0.0073µM* | nt | 11% | -34% | -16%
CC(=O)Nc1ccc(SCC(=O)c2cc(C)n(-c3ccccc3)c2C)cc1 | 4% | -14% | 1% | 3% | -11% | -25%
CC(C(=O)N1c2ccccc2CCc2ccccc21)n1nnc(-c2ccc(N(C)C)cc2)n1 (configuration not stated) | 1% | 16µM* | -4% | 12% | ? | -79%
COc1ccc(OC)c(NC(=O)CC2C(=O)NCCN2C(=O)C(F)(F)F)c1 (configuration not stated) | nt | -6% | nt | -8% | -8% | -63%
CC(CCc1ccccc1)NC(=O)Cn1ncc2c3ccccc3n(Cc3cccc(Cl)c3)c2c1=O (configuration not stated) | nt | ? | nt | 6% | ? | 4%
COc1ccc(NC(=O)CSc2cc(C)ccc2C)cn1 | 7% | 16µM* | 13% | 0% | ? | -24%
COc1ccc(S(=O)(=O)c2cn(Cc3ccccc3)c3cc(F)c(F)cc3c2=O)cc1 | nt | ? | nt | 1% | 15µM* | -27%
CCn1c(=N)n(CC(O)COc2ccccc2)c2ccccc21 (configuration not stated) | nt | nt | nt | 32% | nt | -16%
COc1ccccc1-c1noc2ncnc(Nc3ccc4c(c3)OCO4)c12 | 0% | -4% | 6% | -1% | 2% | 0%
Cc1noc(C)c1CSCC(=O)Nc1cc(S(=O)(=O)N2CCCCC2)ccc1OC(C)C | -3% | 23µM* | -6% | ? | 12µM* | -6%
CC(=O)c1cc(-c2ccc(F)cc2)n(CCC(=O)Nc2nc3ccc(C)cc3s2)c1C | nt | 16µM* | nt | 0% | 26µM* | -22%
Cc1noc(C)c1COc1ccc(C(=O)NNC(=O)c2ccccc2F)cc1 | ? | 1.5µM* | 6.5µM* | 3% | 2.3µM* | -6%
S=C1SCN(Cc2ccccc2)CN1Cc1ccco1 | 8% | ? | 6% | 10% | ? | 4%

Screening results: PubChem, National Center for Advancing Translational Sciences (NCATS)
